Assay outcomes: PubChem, The Scripps Research Institute Molecular Screening Center
GPR151 activ – activators of human GPR151; 650,000 compounds, 1% hits; AID 1508602; activation, % at 11.2 µM; PathHunter beta-arrestin GPR151 cells, luminescence; in the data active = activation above about 4.9%;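 also: 0% = median of compound wells and 100% = cells with positive control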
FBW7 activator – activators of human E3 ligase FBW7; Q969H0; AlphaScreen FBW7–phospho-cyclin E peptide binding, activator screen; normalized activity (activation), % at 26.1 µM; 650,000 compounds, 0.13% hits; in the data active = normalized activity above about 1.9%;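 also: purified mutant Fbw7 with reduced substrate affinity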
MITF inh – blocks human microphthalmia-associated transcription factor; O75030; AlphaScreen MITF homodimerization, bead proximity signal; inhibition, % at 2.6 µM; 650,000 compounds, 0.91% hits; AID 1259374; in the data active = inhibition above about 50%;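 also: 0% = vehicle wells with protein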
TEAD-YAP inh – TEAD-YAP interaction inhibition; 640,000 compounds, 1.4% hits; HEK-TIYL cells, TEAD-Gal4/YAP UAS-luciferase luminescence; inhibition, % at 9.12 µM; in the data active = inhibition above about 32%;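 also: 0% = median of test compound wells and 100% = reference inhibitor wells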
MITF confirm – human MITF inhibition, confirmation; shares compounds with MITF inh; AlphaScreen MITF homodimerization, biotin/His-MITF beads; inhibition, % at 2.6 µM; 4,700 compounds, 16% hits; AID 1259372;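 active = inhibition above a cutoff derived from the DMSO control wells, cut at about 28% in these data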;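 also: 0% = MITF dimer wells with DMSO only; inhibitors lower the bead chemiluminescence by keeping MITF from dimerizing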
AlphaScreen intf2 – AlphaScreen optical interference, counter-screen | shares compounds with MITF inh | 4,700 compounds, 7.6% hits | inhibition, % at 2.6 µM | LysRS AlphaScreen counterscreen, signal interference, triplicate;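 active = inhibition above a cutoff derived from the DMSO control wells, cut at about 30% in these data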
* marks the source's active call; other numbers are inactive results; x = no result shown. A selection: hits, their analogues and other compounds. The true share with any hit is near 3.5%.

SMILES | GPR151 activ | FBW7 activator | MITF inh | TEAD-YAP inh | MITF confirm | AlphaScreen intf2
C/C=C/c1ccc(OCCn2cncn2)c(OC)c1 | 0 | 0 | 55* | -5 | 13 | 17
CC(=O)c1ccc(NC(=O)CSc2nnc(-c3ccncc3)n2CCCN(C)C)cc1 | 0 | 0 | 71* | -13 | 7 | 10
COc1cccc(CN2CCN(C3CC4CCC3C4)CC2)c1OC (stereo unspecified) | -1 | 0 | 71* | -4 | -1 | 16
COC(=O)C1=CN(Cc2ccc(OC)c(OC)c2)C=C(C(=O)OC)C1c1ccc(F)cc1 | 0 | 0 | -4 | -21 | x | x
O=C(c1ccccc1F)N1CCN(Cc2ccccc2Br)CC1 | 0 | 0 | 54* | 1 | 9 | 13
CS(=O)(=O)N1CCN(Cc2cccc([N+](=O)[O-])c2)CC1 | -1 | 0 | 72* | 4 | 7 | 17
CN(C)c1nc(-c2ccccn2)nnc1-c1ccccc1 | 0 | -1 | 102* | -20 | 107* | 100*
C=C(C)CSc1nnc2n(-c3ccccc3C)c(=O)c3c4c(sc3n12)CCCC4 | 0 | 0 | 70* | 5 | -3 | -3
COc1cc(CN2CCN(Cc3ccc(Br)cc3)CC2)cc(OC)c1O | -1 | 0 | 12 | -19 | x | x
COc1cccc(C(=O)Oc2ccc(C=O)cc2)c1 | -1 | 0 | -20 | 4 | x | x
c1ccc(CN2CCC(N3CCN(C4CCCCCC4)CC3)CC2)cc1 | 0 | 0 | 21 | -2 | x | x
O=C(/C(Cl)=C/Nc1cccc2cccnc12)C(F)(F)F | 0 | 0 | 18 | -7 | x | x
C=CCN1C(=O)C2C(C(=O)NC3CCCC3)C3C=CC2(O3)C1C(=O)NC1CCCCC1 (stereo unspecified) | -1 | 0 | -6 | -2 | x | x
CCc1ccc(C(=O)NC(C(=O)NCC2CCCO2)C(C)C)cc1 (stereo unspecified) | 1 | 1 | 67* | 1 | 10 | 7
Cc1cc(C)nc(N/N=C/c2cc([N+](=O)[O-])ccc2O)n1 | 0 | -1 | 44 | 19 | x | x
COCCNC(=O)C1CC(c2ccc(OC)c(OC)c2)=NO1 (stereo unspecified) | 0 | 0 | -9 | -2 | x | x
CNC(=O)CN1CCN(Cc2nc3ccc(OC)cc3[nH]2)CC1 | 0 | 0 | 80* | 3 | 12 | 12
CN(CC1CCCCO1)C(=O)Cn1nnnc1CN1CCCCCC1 (stereo unspecified) | 1 | 0 | 51* | 1 | 13 | -10
c1cncc(Nc2nc(NC3CC3)c3ncn(-c4ccsc4)c3n2)c1 | 2 | 0 | 5 | 11 | x | x
CN(C)c1cccc(Nc2nc(C(=O)NC3CCN(Cc4ccccc4)CC3)cs2)c1 | -1 | 0 | 58* | -11 | 25 | 16
Cc1ccc(CN2CCN(CC3CC=CCC3)CC2)cc1 (stereo unspecified) | 0 | 0 | 22 | 3 | x | x
COc1ccc(CN2CCN(Cc3ccc(F)cc3)CC2)c(OC)c1 | 0 | 0 | 81* | 0 | 8 | 20
CCN1CCN(CCCOc2ccc(C#N)cc2)CC1 | -1 | 0 | 72* | 18 | 12 | 18
CCOC(=O)c1c(NC(=O)c2nn(C)cc2Cl)sc2c1CCCC2 | -1 | 0 | 93* | 7 | 3 | -2
Cc1ccc(C(=O)N2CCCCCC2)c(F)c1F | 1 | 0 | 11 | 2 | x | x
SMILES | GPR151 activ | FBW7 activator | MITF inh | TEAD-YAP inh | MITF confirm | AlphaScreen intf2
CC(C)(C)n1nnnc1C(c1ccc2ncccc2c1)N1CCOCC1 (stereo unspecified) | 0 | 0 | 54* | -28 | 9 | 5
Fc1ccc(COc2ccc(Br)cc2/C=N/n2cnnc2)cc1 | 2 | 0 | -10 | -14 | x | x
CCN(CC)CCOC(=O)c1c(C)nc2n(C)c3ccccc3n12 | 0 | 1 | 8 | 15 | x | x
COc1ccc(CN2CCN(CCCc3ccccc3)CC2)cc1OC | 1 | 0 | 59* | 6 | 12 | 15
COc1cc(CN2CCN(S(=O)(=O)c3ccc(C)cc3)CC2)cc(OC)c1OC | -1 | 1 | 52* | 7 | -1 | 12
CCOC(=O)C1CCN(C(=O)c2ccc(N3CC4CC(C3)c3cccc(=O)n3C4)c(NC(=O)c3ccc(C(C)(C)C)cc3)c2)CC1 (stereo unspecified) | -3 | 0 | 67* | 3 | 8 | 19
CCOC(=O)c1ccc(NC(=O)NNC(=O)COc2ccc3c(c2)CCC3)cc1 | 1 | 0 | 12 | -1 | x | x
